Measured values taken from PubChem BioAssay (EPA / NIEHS).
Results filed as inconclusive are left out. Some structures have more than one record in an assay (separate samples or runs), and their calls can disagree. Activity calls are given as the source filed them. The calls were made as follows, unless noted: active = hit-call score of the fitted dose curve at least 0.9, where 1 is the maximum; inactive = score below 0.9.

Tests used:
[1] = CCTE_Shafer_MEA_acute_AB: CCTE's Alamar Blue Assay for Cytotoxicity in the Neural Acute Assay, Shafer Lab (AID 2284069; active = hit-call score of the fitted dose curve at least 0.9, where 1 is the maximum;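 also: active compounds lower the viability signal compared with DMSO wells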)
Method in brief: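 Metabolic activity in chemically exposed rat cortical neurons (MEA cultures, day 13/15 post-plating) measured via CellTiter Blue resazurin reduction, 544/590 nm fluorescence; fitted relative to DMSO, with signal loss indicating reduced viability.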

[2] = CCTE_Shafer_MEA_acute_LDH: CCTE's Lactate Dehydrogenase Assay for Cytotoxicity in the Neural Acute Assay, Shafer Lab (AID 2284086; active = hit-call score of the fitted dose curve at least 0.9, where 1 is the maximum;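 also: active means LDH release rises above DMSO vehicle level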)
Method in brief: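 LDH absorbance at 490 nm in medium taken right after 40-min compound exposure; rat primary cortical neuron networks on MEA plates, days post-plating 13 or 15. Increase over DMSO baseline scored as cytotoxicity.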

DIO3 (gene 1735) = assay: CCTE_GLTED_hDIO3: CCTE's human Deiodinase 3 (DIO3) Inhibition Assay, Great Lakes Toxicology and Ecology Division (GLTED) Lab (AID 2284055; active = hit-call score of the fitted dose curve at least 0.9, where 1 is the maximum;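 as to AC50: potency is for inhibition seen as loss of released iodide signal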)
Method in brief: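 hDIO3 (adenovirus-expressed) + test chemical, 3 h incubation; free iodide quantified by Sandell-Kolthoff reaction, absorbance read-out. DMSO negative control, n=3.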

[3] = CCTE_Shafer_MEA_dev_spike_duration_mean: CCTE's Neural Network Formation Assay for Mean Spike Duration, Shafer Lab (AID 2284051);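 also: mean network spike duration pooled as area under curve over DIV 5 to 12 recordings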;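 as to AC50: potency for a decrease in mean network spike duration versus DMSO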
Method in brief: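 Readout is the average length of network spikes, clustered firing across electrodes, summed over DIV 5, 7, 9 and 12 as area under the curve. Neurons from rat cortex developed networks on MEA plates under continuous 12-day exposure.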

[4] = CCTE_Shafer_MEA_dev_network_spike_duration_std: CCTE's Neural Network Formation Assay for Standard Deviation of Network Spike Duration, Shafer Lab (AID 2284052);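 also: area under curve of spike duration SD across recording days 5 to 12; hits are decreases in network spike duration SD versus DMSO vehicle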
Method in brief: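 Read-out is the trapezoidal area-under-the-curve across recordings made on days 5, 7, 9 and 12, fitted in the negative direction against DMSO baseline. Neurons were primary rat cortical cells treated from day 0, with treatment renewed at each feed.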

[5] = CCTE_Shafer_MEA_dev_per_network_spike_spike_number_mean: CCTE's Neural Network Formation Assay for Mean Number of Spikes in a Network Spike, Shafer Lab (AID 2284053);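 as to AC50: fitted as decrease in spikes per network spike relative to DMSO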
Method in brief: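 Continuous twelve-day exposure of developing rat cortical networks grown over 16 microelectrodes per well; spontaneous firing is captured at four time points, and the per-network-spike spike number is integrated over development by trapezoidal AUC.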

[6] = CCTE_Shafer_MEA_dev_per_network_spike_spike_percent: CCTE's Neural Network Formation Assay for Percent of Spikes in a Network Spike, Shafer Lab (AID 2284054)
Method in brief: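 Read-out: percent of spikes falling in a 0.05 s window at network-spike peak, from spontaneous MEA recordings on days 5, 7, 9 and 12; trapezoidal AUC; loss of signal versus DMSO. Rat cortical cultures, compound present throughout.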

[7] = CCTE_Shafer_MEA_dev_LDH: CCTE's Lactate Dehydrogenase Assay for Cytotoxicity in the Neural Network Formation Assay, Shafer Lab (AID 2284068; active = hit-call score of the fitted dose curve at least 0.9, where 1 is the maximum;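 also: exposure for twelve days from plating with re-dosing on DIV 5 and 9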)
Method in brief: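 Cytotoxicity companion to network-formation recordings: rat cortical neurons received compound over 12 days of development, re-dosed at DIV 5 and 9 feeds. Viability was inferred from LDH enzyme activity relative to DMSO.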

[8] = CCTE_Shafer_MEA_dev_AB: CCTE's Alamar Blue Assay for Cytotoxicity in the Neural Network Formation Assay, Shafer Lab (AID 2284083; active = hit-call score of the fitted dose curve at least 0.9, where 1 is the maximum;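 also: twelve days of exposure from plating with re-dosing on DIV 5 and 9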)
Method in brief: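 Fluorescent resazurin reduction serves as the viability read-out, with DMSO as negative control and baseline. Cells were primary rat cortical neurons grown on MEA plates and dosed from day 0 to day 12, treatment renewed on DIV 5 and 9.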

[9] = CCTE_Shafer_MEA_dev_mutual_information_norm: CCTE's Neural Network Formation Assay for Mutual Information Normalization, Shafer Lab (AID 2284091);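 as to AC50: mutual information between electrodes summarised as area under curve across four recording days; potency is for a decrease in mutual information relative to DMSO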
Method in brief: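 Neurons from rat cortex were seeded at 1.5 x 10^5 cells/well onto PEI-coated MEAs in a laminin drop, then exposed to compound from day 0 for twelve days. Network recordings on four days gave mutual information, summarised by AUC relative to DMSO.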

[10] = CCTE_Shafer_MEA_dev_correlation_coefficient_mean: CCTE's Neural Network Formation Assay for Mean Correlation Coefficient, Shafer Lab (AID 2284093);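 as to AC50: well mean pairwise spike train correlation integrated as AUC over recording days 5 to 12; potency fitted for loss of correlation relative to DMSO vehicle wells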
Method in brief: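 Read-out: well-mean correlation coefficient of spike trains between electrode pairs, collapsed over four recording days as trapezoidal area-under-the-curve. Developing rat cortical neuron networks grown on MEAs received test chemical continuously from plating.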

[11] = UKN2_HCS_IMR90_neural_migration: University of Konstanz (UKN) Leist Lab Neural Crest Cell Migration Assay in human induced IMR90 Pluripotent Stem Cells (UKN2) (AID 2284204); conditions: actives raise or lower the signal
Method in brief: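 Stopper-exclusion migration (cMINC), human iPSC-derived neural crest cells; N2-S + EGF/FGF; compound added 24 h post-stopper removal, 24 h exposure. Readout: calcein-AM/Hoechst 30 min, HCS fluorescence imaging; bidirectional fitting, DMSO baseline.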

[12] = IUF_NPC1b_proliferation_BrdU_72hr: Leibniz Research Institute for Environmental Medicine (IUF) 72-hour Neural Progenitor Cell Bromodeoxyuridine (BrdU) Proliferation Assay (NPC1b) (AID 2284207)
Method in brief: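 Luminescent BrdU ELISA measured DNA synthesis during the last 16 h of a 72 h exposure of primary human neural progenitor spheres grown with EGF and FGF. Signal was fitted relative to DMSO controls.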

[13] = IUF_NPC1a_proliferation_area_72hr: Leibniz Research Institute for Environmental Medicine (IUF) 72-hour Neural Progenitor Cell Proliferation Area Assay (NPC1a) (AID 2284208)
Method in brief: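 Read-out: increase in sphere area over 72 h by automated phase-contrast imaging, fitted in positive direction versus DMSO baseline. One hNPC sphere (0.25-0.35 mm) per well in EGF/FGF medium; growth-factor withdrawal served as positive control.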

[14] = IUF_NPC1_viability_72hr: Viability Assessment at 72 hours in the Leibniz Research Institute for Environmental Medicine (IUF) Neural Progenitor Cell Proliferation Assay (NPC1) (AID 2284209)
Method in brief: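 Alamar blue fluorescence (RFU) after 72 h exposure, normalized to DMSO baseline. hNPC spheres from GW 16-19 fetal cortex, single sphere per well in growth-factor medium; no compound renewal.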

[15] = CCTE_Mundy_HCI_Cortical_Synap_Neur_Matur_NeuriteSpotCountPerNeuriteLength: CCTE's Synaptogenesis and Neurite Maturation Assay in rat cortical cells for Neurite Spot Count per Neurite Length, Mundy Lab (AID 2284210)
Method in brief: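 Read-out: synaptophysin puncta counted along MAP2-stained neurites, normalised to neurite length, by automated high-content imaging. Rat cortical cells; AraC DIV 5; chemical dosing DIV 7; termination DIV 12. DMSO baseline.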

[16] = CCTE_Mundy_HCI_Cortical_Synap_Neur_Matur_BPCount: CCTE's Synaptogenesis and Neurite Maturation Assay in rat cortical cells for Branch Point Count, Mundy Lab (AID 2284211)
Method in brief: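 In this multiplexed morphology assay, cortical cells from rat receive chemicals at DIV 7 and are fixed at DIV 12, then immunostained and imaged; branch points are counted, with DMSO as baseline.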

[17] = UKN5_HCS_SBAD2_cell_viability: Viability Assessment in the University of Konstanz (UKN) Leist Lab Neurite Outgrowth Assay in human iPSC-derived immature Dorsal Root Ganglia Neurons (UKN5) (AID 2284056)
Method in brief: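 iPSC-derived immature peripheral neurons (SBAD2) seeded on Matrigel with CHIR99021, SU5402 and DAPT, dosed 1 h later for 24 h. Viability from Hoechst H-33342 and calcein-AM live staining, high-content imaging; bidirectional fit versus DMSO.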

[18] = UKN5_HCS_SBAD2_neurite_outgrowth: University of Konstanz (UKN) Leist Lab Neurite Outgrowth Assay in human iPSC-derived immature Dorsal Root Ganglia Neurons (UKN5) (AID 2284070); conditions: actives raise or lower the signal
Method in brief: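 Cryopreserved SBAD2 peripheral neurons were seeded at 100.000 cells/cm2 in N2-S/KSR medium containing CHIR99021, SU5402 and DAPT, then exposed to compounds for 24 h. Neurite area from calcein-AM high-content imaging was fitted bidirectionally against DMSO.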

[19] = UKN4_HCS_LUHMES_neurite_outgrowth: University of Konstanz (UKN) Leist Lab Neurite Outgrowth Assay in human LUHMES cells (UKN4) (AID 2284206); conditions: actives raise or lower the signal
Method in brief: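 Read-out: calcein-AM neurite area by high-content fluorescence imaging, with Hoechst H-33342 viability counterstain, after 24 h chemical exposure of day-2 differentiated LUHMES cells. Activity fitted bidirectionally against DMSO baseline.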

Measured: AC50

c1ccc(OCCOc2ccccc2)cc1
inactive: [1] | [2]

CCn1cc(C(=O)O)c(=O)c2ccc(C)nc21
inactive: [2]

CC(C)(CO)CO
inactive: [1] | [2]

CCCCOCCOCCO
inactive: [2]

C=C(C)C(=O)OCCC(C)OC(=O)C(=C)C (stereo not given)
active: DIO3 (gene 1735) 36.9 µM

CC/C(=C(\c1ccccc1)c1ccc(OCCN(C)C)cc1)c1ccccc1
active: [3] 0.35 µM | [4] 0.273 µM | [5] 0.0668 µM | [6] 3.89 µM | DIO3 (gene 1735) 84.2 µM | [7] 2.87 µM | [8] 5 µM | [9] 0.196 µM | [10] 3.76 µM
inactive: DIO3 (gene 1735) | [1]

CCCCC(CC)COC(=O)COc1ccc(Cl)cc1C (stereo not given)
inactive: [3] | [4] | [5] | [6] | [9] | [10] | [11] | [13] | [14]
active: [12] 0.0137 µM | [15] 24.2 µM | [16] 15.7 µM

O=C(c1ccc(OCCN2CCCCC2)cc1)c1c(-c2ccc(O)cc2)sc2cc(O)ccc12
inactive: [1] | [2]

c1ccc2scnc2c1
active: [12] 10 µM
not listed: [1] | [2] | DIO3 (gene 1735) | [8] | [17] | [18] | [19]
inactive: all other assays above

CCCCN(CCO)CCO
inactive: [1]

CCCCCCCCOC(=O)c1ccc(O)cc1
active: DIO3 (gene 1735) 30.7 µM

CC(C)Cc1ccc(C(C)C(=O)O)cc1 (stereo not given)
active: [6] 15 µM | [7] 15 µM | [8] 2.98 µM | [9] 3.62 µM
not listed: [1] | [2] | DIO3 (gene 1735)
inactive: all other assays above

N#CCCNCCC#N
inactive: [3] | [4] | [5] | [6] | [7] | [9] | [10] | [15] | [16]

C[C@]12CC[C@@H]3c4ccc(O)cc4CC[C@H]3[C@@H]1CC[C@@H]2O
active: [8] 6.6 µM
inactive: [3] | [4] | [5] | [6] | [7] | [8] | [9] | [10]

CCCCC/C=C\C=C\C(=O)OCC
active: DIO3 (gene 1735) 26.6 µM

CCCO[Si](OCCC)(OCCC)OCCC
inactive: [2]

CC(=O)c1ccc(C)cc1
inactive: [2]

N[C@@H](CCC(=O)O)C(=O)O
not listed: [1] | DIO3 (gene 1735) | [11] | [17] | [18] | [19]
inactive: all other assays above

CC(=O)OC/C=C(C)/C=C/C=C(C)/C=C/C1=C(C)CCCC1(C)C
active: DIO3 (gene 1735) 37.8 µM
